Compound activity: PubChem, National Center for Advancing Translational Sciences (NCATS)
Casp7 inh = blocks human caspase-7 allosterically or competitively; Potency, µM (highest dose often 57.5 µM), without a hit: at the highest dose activity change, negative = inhibition, usual class: inhibitors; recombinant caspase-7, Ac-DEVD-AFC fluorescence rate; 0.02% of 75,000 active; AID 889; active = well fitted inhibition curve with a large enough effect in the main read-out, with a control signal flat, not every such curve was filed as active; inconclusive = small, poorly fitted or top-dose-only effect, or a change in a side signal; also: % of control where 0% means no effect
Caspase-1 inhib = blocks human caspase-1 allosterically or competitively. Potency, µM (series often up to 57.5 µM), without a hit: top-dose activity change, negative = inhibition, actives largely listed as inhibitors. Caspase-1 enzyme, Ac-WEHD-AFC fluorogenic rate. AID 900. 0.03% of 75,000 active;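 also: plate controls were vehicle for no effect and no substrate for full effect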
Hsp90 Hop PPI = changes Hsp90-Hop TPR2A binding signal, up or down. Potency, µM (doses to about 57 µM), inactives show at the highest dose activity change, negative = inhibition. AID 595. AlphaScreen TPR2A-His6 binding biotin-Hsp90 C-terminal peptide. 0.44% of 71,000 active; active = well fitted curve in either direction with a large enough effect; inconclusive = small, poorly fitted or top-dose-only effect, or another doubt; also: % is scaled to controls: 0 for no effect and ±100 for the full control effect
ALOX15B inhib = inhibitors of human 15-lipoxygenase 2 (ALOX15B) | O15296 | purified 15hLO-2, xylenol orange hydroperoxide absorbance | Potency, µM (titrated, usually from 57.1 µM), for inactives: at the top dose activity change, negative = inhibition, usual class: inhibitors | 0.56% of 110,000 active; also: % is scaled to controls: 0 for no effect and ±100 for the full control effect; nearly all actives have a fitted effect of over 60% in size
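Purified human 15hLO-2 (50 nM final) preincubated with compounds 15 min at room temperature in 25 mM Hepes pH 7.5, 0.01% Triton X-100, then 45 uM arachidonic acid added for 90 min; hydroperoxide detected via ferrous/xylenol orange, 573/405 nm absorbance ratio.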
15-hLO inh = 15-hLO (ALOX15) enzyme inhibition; Potency, µM (doses to about 57.1 µM), for the others: at the highest dose activity change, negative = inhibition, hits mostly inhibitors; purified 15hLO-1, xylenol orange hydroperoxide absorbance; AID 887; 1.4% of 74,000 active; also: % is scaled to controls: 0 for no effect and ±100 for the full control effect; nearly all actives have a fitted effect of over 55% in size
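Quantitative HTS in 25 mM Hepes pH 7.5 containing 0.01% Triton X-100: human 15hLO-1 at 40 nM, arachidonic acid at 50 uM, 6 min turnover. Product quantified via ferrous oxidation/xylenol orange, 573:405 nm absorbance ratio.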
Tau filament bind = binds recombinant human tau filaments; 2% of 71,000 active; AID 596; Potency, µM (highest dose often 57.1 µM), for inactives: at the highest dose activity change, negative = inhibition; recombinant tau filaments, thioflavin S fluorescence, 15 h; filaments grown with octadecylsulfate alongside compound;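 also: % is scaled to controls: 0 for no effect and ±100 for the full control effect; actives lower thioflavin S fluorescence by blocking filaments or displacing dye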
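ThS-based fibril read: tau 1 uM final, inducer ODS 30 uM final, 37 C for 15 h, ex 450/em 510 nm.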
An asterisk follows results filed as active; i = inactive; ? = inconclusive; . = no result shown; ! = not confirmed by another sample; [ ] = another dose, or the depositor's remark. Shown are actives, neighbours in structure and some others; about 2.4% of the full set was active somewhere. Unless noted, calls follow the shape of the dose curve; as a rule, active = well fitted curve in the direction sought with a large enough effect; inconclusive = small, poorly fitted or top-dose-only effect, or another doubt; inactive = no such curve, though single readings can be large; an effect the other way counts as inactive or inconclusive. Potency is read from the fitted curve at half-maximal effect.

SMILES	Casp7 inh	Caspase-1 inhib	Hsp90 Hop PPI	ALOX15B inhib	15-hLO inh	Tau filament bind
COc1ccc(OC)c(C(O)c2nc3ccccc3n2C(C)C)c1 (stereo not drawn)	0%	-1%	-5%	17%	20%	6%
C(=N\Nc1ncnc2sc3c(c12)CCC3)/c1cccs1	.	.	.	44%	.	.
C=CCn1c(=O)/c(=C/c2ccc(Cl)cc2)s/c1=C(/C#N)c1nnc2n1CCCCC2	-7%	-10%	-4%	11%	-22%	16µM*
N#C/C(=C\c1ccc(N2CCOCC2)o1)c1ccccc1	.	.	.	10µM*	.	.
COC(=O)c1cc(OC)c(OC)cc1NC(=O)CSc1nnc(-c2cccnc2)n1C	-2%	2%	-5%	.	12%	-3%
CCC(c1nnnn1Cc1ccco1)N(Cc1cc2cc(C)cc(C)c2[nH]c1=O)CC1CCCO1 (stereo not drawn)	-16%	-17%	-3%	3%	10µM*	66%
Cc1nccn1CC(O)COC1CCCCC1 (stereo not drawn)	-2%[0.00368 µM]	0%	-1%	-15%	-5%	3%
CCCCCCCCCCCCCCCC(=O)OCC(O)C1OC(=O)C(O)=C1O (stereo not drawn)	.	.	.	8.9µM*	.	.
O=C(c1ccco1)N1CCN(C(=O)c2cc(-c3ccccc3)nc3ccccc23)CC1	.	.	.	-3%	.	.
N#CCCN1CCN(C(=S)c2ccc(-c3cc(Cl)ccc3Cl)o2)CC1	-2%	-3%	-21%	-15%	?	2.5µM*
N#C/C(=C/c1ccc(N2CCOCC2)o1)c1ccc(Br)cc1	.	.	.	10µM*	.	.
CCCc1ccc(/C=C2\C(=O)c3ccccc3C(O)=C2C(=O)OCC)cc1	.	.	.	6.3µM*	.	.
COC(=O)c1sc(NC(=O)c2oc3ccccc3c2C)nc1C	.	.	.	-8%	.	.
CCOC(=O)CN1CC23C=CC(O2)C(C(=O)Nc2cc(OC)ccc2OC)C3C1=O (stereo not drawn)	0%	0%	-4%	-1%	3%	13µM*
CCCCC(CC)COC(=O)C(C#N)=C(c1ccccc1)c1ccccc1 (stereo not drawn)	-2%	0%	?	4%[0.0915 µM]	-13%	32µM*
CN1/C(=C/C=N/n2cnnc2)C(C)(C)c2ccccc21	-9%	-12%	2%	-2%[2.29 µM]	25µM*	-5%
CC(C)C(=O)N(c1ccc2oc(=O)sc2c1)S(=O)(=O)c1cccs1	-2%	-4%	-9%	?	20µM*	-18%
COc1ccc(CNc2nc(-c3ccc(N(C)C)cc3)nc3ccccc23)c(OC)c1	-13%	-12%	-22%	-16%	10µM*	i
CCOC(=O)N1CCC(N(CCOC)C(=O)Nc2ccc(Cl)cc2)CC1	0%	-2%	0%	4%	-1%	4%
Brc1ccc2ncnc(Nc3ccc(N4CCOCC4)cc3)c2c1	-1%	-2%	-29%	-2%	-4%	16µM*
Cn1c(=O)c(C(=O)COC(=O)c2cc(-c3ccco3)nc3ccccc23)c(N)n(Cc2ccccc2)c1=O	-10%	-6%	.	-18%	.	.
Cc1cc(Cl)nc(NC(=O)CSc2ccc(Cl)cc2)n1	5%[11.5 µM]	?	-1%[11 µM]	-4%[11.4 µM]	7%[11.4 µM]	8%[11.4 µM]
COc1ccc(C2=NOC(C(=O)Nc3c(C)n(C)n(-c4ccccc4)c3=O)C2)cc1 (stereo not drawn)	.	.	.	1%	.	.
CC1(C)CC(=O)C(C=Nc2ccc3c(c2)OCO3)=C(O)C1	-3%	-4%	-1%	-3%	2%	-17%
COc1ccc(OC)c(Nc2nc(-c3cccs3)cs2)c1	-2%	-1%	-13%	3%	-15%	16µM*
SMILES	Casp7 inh	Caspase-1 inhib	Hsp90 Hop PPI	ALOX15B inhib	15-hLO inh	Tau filament bind
Clc1ccc2nc(NC3=NCN(CCN4CCOCC4)CN3)nc(-c3ccccc3)c2c1	-1%	-2%	-1%	44%	4%	7.9µM*
CCOCC(=O)N1CCCC(C(=O)OCC)C1 (stereo not drawn)	0%	0%	-1%	0%	-1%	1%
Cc1onc(-c2ccccc2Cl)c1C(=O)Nc1ccc(-n2nncc2C(C)(C)C)cc1	1%	-5%	-3%	0%	-4%	25µM*
CN1CCN(C2=Nc3ccccc3Oc3ccc(Cl)cc32)CC1	4%	-2%	-4%[26 µM]	3%	-1%	-10%[25.6 µM]
Nc1c(C(=O)c2ccc(Br)s2)oc2ccccc12	-28%	?	20%	-2%	-1%	13µM*
O=C1CC(N2CCN(c3ccc(O)cc3)CC2)C(=O)N1Cc1cccs1 (stereo not drawn)	0%	-2%	-5%	?	13µM*	-21%
CCOc1cc(C2C(C(=O)c3ccco3)=C(O)C(=O)N2CCc2ccccc2)ccc1O (stereo not drawn)	-1%	0%	-3%	-18%	-64%	159%
O=C(Nc1nnc(COc2ccc(Cl)cc2)s1)C1CCCO1 (stereo not drawn)	-2%	1%	0%	-11%	7.9µM*	-13%
CC(C)OC(=O)c1cccnc1SCC(=O)N(C)c1ccccc1	.	.	.	1%	.	.
COc1cccc(Cn2c(=O)c(-c3cc(F)cc(F)c3)nc3cnc(N4CCNCC4)nc32)c1	?	.	16%	51%	-2%	4µM*
CCCn1c(C)nc2c(N(CCN(C)C)Cc3ccccc3)nc(C)nc21	-1%	-6%	-1%	19%	16µM*	-20%
O=c1c(-c2cccc(F)c2)nc2cncnc2n1Cc1ccccc1	-4%	-8%	-13%	2%	-16%	20µM*
NC(=O)c1ccccc1NC(=O)/C=C/c1ccc(Cl)cc1	.	.	.	4%	.	.
Nc1nc2sc3c(c2cc1C(=O)N1CCOCC1)CCCC3	-2%	-3%	-4%[11 µM]	-4%	3.2µM*	-3%[11.4 µM]
COc1cccc(Cn2c(=O)c(-c3cccs3)nc3cncnc32)c1	?	.	-4%	-12%	-8%	?
CCN(CC)CCNC(=O)Cc1nn(CC)c(=O)c2ccccc12	-1%	-3%	4%	-1%	-8%	7%
Cc1ccc(-c2c(=O)n(OCc3ccccn3)c3ccccc3[n+]2[O-])cc1	.	.	.	-14%	.	.
Cc1ccc(NC(=O)C2(S(=O)(=O)c3ccc(C)cc3)CC2)cc1	.	.	.	-1%	.	.
O=C(Cn1nnc2c(cnn2-c2ccc(F)cc2)c1=O)OC1CCCCC1	-4%	-4%	?	-2%	-9%	20µM*
Cc1noc(COc2ccc(OCc3nc(C)no3)cc2)n1	0%	-5%	0%	4%	0%	0.79µM*
C=CCSc1nc(N)c(C#N)c(-c2ccccc2)c1C#N	-3%	-3%	4%	2%	?	71%
OC(CCN1CCOCC1)(c1ccc(Cl)cc1)C1CCCCC1 (stereo not drawn)	-11%	-3%	0%	8%	-5%	20µM*
COc1ccc2[nH]cc(CCNc3nc(-c4cccc(C#N)c4)nc4ccccc34)c2c1	-7%	-8%	-20%	20%	4%	?
O=c1c2ccccc2sc2c(CO)ccc(NCCN3CCCCC3)c12	-3%[11.5 µM]	1%[11.5 µM]	-4%[11 µM]	3%[11.4 µM]	-2%[11.4 µM]	3.2µM*
